# Measurements: PubChem BioAssay AID504715 (Sanford-Burnham Center for Chemical Genomics, 2011)
# This is one part of the list. Values without a mark were called inactive.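 How the source made its calls: active means compounds giving 40% or more inhibition at 20 µM in any one of the three replicates; inactive means the rest.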
# Target: Uracil-DNA glycosylase (Escherichia coli (strain K12)) (UniProt P12295)
# Experiment: uracil-DNA glycosylase inhibition, oligo cleavage readout – biochemical, single concentration, fluorescence, FAM/TAMRA oligo, counter-screen for APOBEC3G inhibitor project, confirmation (AID 504715);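 further: plate controls were DMSO wells with UDG and oligo for no effect and DMSO wells lacking both for full effect; inhibitors lower the FAM signal released by uracil excision and alkaline cleavage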
# Conditions: UDG counterscreen, at 20 µM, hits give high values
# Uracil-DNA glycosylase (Escherichia coli (strain K12)), sequence (P12295 whole entry, looked up): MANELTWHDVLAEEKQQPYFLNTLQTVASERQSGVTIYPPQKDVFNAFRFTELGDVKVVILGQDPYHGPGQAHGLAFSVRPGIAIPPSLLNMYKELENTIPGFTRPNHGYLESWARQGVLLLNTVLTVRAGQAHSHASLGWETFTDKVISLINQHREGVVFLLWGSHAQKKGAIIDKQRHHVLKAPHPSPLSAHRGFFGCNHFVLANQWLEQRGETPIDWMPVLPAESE
row,Compound,inhibition
1,S=c1[nH]nc2c3c4c(sc3ncn12)CCCC4,-7.25%
2,Cc1ccc(S(=O)(=O)N(C)CC(=O)NCCc2c[nH]c3ccccc23)cc1,-2.52%
3,COCc1c(N)c(C)nc(Cl)c1C#N,-3.83%
4,COc1ccc(OCc2n[nH]c(=S)n2N)cc1,-3.03%
5,Fc1ccccc1/C=N/n1c(-c2cccnc2)n[nH]c1=S,0.6%
6,Nc1ccccc1SC(C[N+](=O)[O-])c1ccccc1 (stereo unspecified),-4.66%
7,O=C(Cn1cnc([N+](=O)[O-])n1)NCCc1ccccc1,5.33%
8,Cc1cc(-c2n[nH]c(=S)n2/N=C/c2ccco2)n[nH]1,2.12%
9,S=c1[nH]nc(-c2ccncc2)n1/N=C/c1ccccc1Cl,-3.82%
10,Cc1nc([N+](=O)[O-])nn1C12CC3CC(CC(Br)(C3)C1)C2,2.58%
11,CCOc1cc(C(=S)N2CCOCC2)ccc1O,-2.88%
12,CC(C)(C)c1nnc(NC(=O)C2c3ccccc3Oc3ccccc32)s1,-3.35%
13,CCOC(=O)c1sc(=S)n2c1[nH]c(=O)c1ccc(C(=O)OC)cc12,1.35%
14,S=c1[nH]nc(-c2ccco2)n1/N=C/c1ccccc1,-2.84%
15,O=C1C=CC(=O)N1c1ccc(N2CCCCC2)cc1,-1.51%
16,CCOc1ccc(NC(=O)c2ccc(NC(=O)COC(=O)c3ccc(NC(=O)CC#N)cc3)cc2)cc1,2.3%
17,COc1cccc(C(=O)CC(=O)C(=O)Nc2ccc([N+](=O)[O-])cc2C)c1,3.46%
18,CC(=O)N1CC[n+]2c(-c3ccc([N+](=O)[O-])cc3)csc21,-1.28%
19,S=c1[nH]nc(NCCc2ccccc2)s1,-0.78%
20,Cc1ccnc(-n2sc3ccccc3c2=O)n1,-5.94%
21,S=c1[nH]nc(Nc2ccccc2)s1,6.03%
